Results published in PubChem BioAssay (NCI).
This is part of a sample that, as a whole, favours compounds with a hit. Of some 79,000 tested, about 15% had one in any assay. Calls of active or inactive are those of the source. No stated cut-off is given here; in the data, active means growth inhibition above about 70%; inactive means the rest.

Experiments:
[1] = NCI Yeast Anticancer Drug Screen. Data for the rad52 strain (AID 147);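 further: 0% = growth of vehicle-treated control cultures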; settings: S. cerevisiae rad52 mutant growth inhibition, active compounds read high
Summary of the method: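 Growth of repair-deficient yeast cells was compared between compound-treated and vehicle-treated cultures to give percent inhibition.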

[2] = NCI Yeast Anticancer Drug Screen. Data for the wt1 strain (AID 149);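 further: 0% = growth of vehicle-treated wt1 cultures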; settings: S. cerevisiae wt1 strain (SPY 50644) growth inhibition, active compounds read high
Summary of the method: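 The wt1 strain was treated with compounds, and growth was compared with vehicle-treated cultures to give inhibition.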

[3] = NCI Yeast Anticancer Drug Screen. Data for the rad50EPP+ strain (AID 151);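 further: 0% = growth of vehicle-treated control cultures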; settings: S. cerevisiae rad50 mutant strain, active compounds read high
Summary of the method: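 Measured: growth inhibition of rad50EPP+ yeast. Reference: vehicle-treated controls. Screen uses strains with defined genetic alterations in DNA damage repair or cell cycle control.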

[4] = NCI Yeast Anticancer Drug Screen. Data for the mgt1 strain (AID 153); settings: S. cerevisiae mgt1 mutant growth inhibition, active compounds read high
Summary of the method: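 Compounds were applied to mgt1 mutant yeast, and growth was then compared against vehicle-treated control cultures to give percent inhibition.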

[5] = NCI Yeast Anticancer Drug Screen. Data for the rad50 strain (AID 155);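 further: 0% = growth of vehicle-only cultures of the same strain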; settings: S. cerevisiae rad50 strain growth inhibition, active compounds read high
Summary of the method: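 Cells are treated with compound, grown, and their growth is then scored against vehicle-only cultures of the same repair-deficient yeast strain.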

[6] = NCI Yeast Anticancer Drug Screen. Data for the mec2-1 strain (AID 157); settings: S. cerevisiae mec2-1 strain, active compounds read high
Summary of the method: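 Compounds were applied to mec2-1 yeast cells. Their growth was then compared with that of vehicle-treated cultures to give growth inhibition.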

[7] = NCI Yeast Anticancer Drug Screen. Data for the rad14 strain (AID 159);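 further: 0% = growth of vehicle-treated control cultures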; settings: S. cerevisiae rad14 strain growth inhibition, active compounds read high
Summary of the method: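 Readout: yeast growth inhibition, referenced to vehicle-only cultures. Strain bears a defined alteration in DNA damage repair.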

[8] = NCI Yeast Anticancer Drug Screen. Data for the CLN2oe strain (AID 163);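 further: 0% = growth of vehicle-only control cultures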; settings: S. cerevisiae CLN2oe strain, active compounds read high
Summary of the method: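 Cells of an engineered yeast line with disturbed cell-cycle regulation are treated with compound. Inhibition of growth is then calculated relative to the vehicle-treated reference.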

[9] = NCI Yeast Anticancer Drug Screen. Data for the cln2 rad14 strain (AID 165);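 further: 0% = growth equal to vehicle treated cultures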; settings: S. cerevisiae cln2 rad14 strain, active compounds read high
Summary of the method: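 Strain: cln2 rad14 yeast, altered in cell cycle control and DNA damage repair. Read-out: growth inhibition vs vehicle.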

[10] = NCI Yeast Anticancer Drug Screen. Data for the bub3 strain (AID 167); settings: S. cerevisiae bub3 mutant strain, active compounds read high
Summary of the method: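 Part of a panel of yeast mutants defective in DNA damage repair or cell cycle regulation. Each strain is grown with compound, and inhibition is calculated relative to solvent-treated cultures.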

[11] = NCI Yeast Anticancer Drug Screen. Data for the wt2 strain (AID 169);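 further: 0% = growth of vehicle-treated yeast cultures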; settings: S. cerevisiae wt2 strain growth inhibition, active compounds read high
Summary of the method: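 Growth of compound-treated yeast is measured and expressed as inhibition relative to vehicle-only controls.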

[12] = NCI Yeast Anticancer Drug Screen. Data for the mlh1 strain (AID 171);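 further: 0% = growth of vehicle-treated control cultures of the same strain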; settings: S. cerevisiae mlh1 strain growth inhibition, active compounds read high
Summary of the method: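 Test agents were incubated with yeast bearing a defined DNA damage repair or cell cycle control alteration; values are growth inhibition normalised to vehicle-treated cultures.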

[13] = NCI Yeast Anticancer Drug Screen. Data for the sgs1 strain (AID 173);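 further: 0% = growth of vehicle-only control cultures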; settings: S. cerevisiae sgs1 mutant, active compounds read high
Summary of the method: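 Strain with an altered DNA repair or cell cycle pathway exposed to compound. Growth then measured. Value = inhibition versus vehicle control.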

[14] = NCI Yeast Anticancer Drug Screen. Data for the mlh1 rad18 strain (AID 175); settings: S. cerevisiae mlh1 rad18 strain growth inhibition, active compounds read high
Summary of the method: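 A repair-deficient yeast strain is exposed to test compound, and growth is scored relative to vehicle-treated controls.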

[15] = NCI Yeast Anticancer Drug Screen. Data for the rad18 strain (AID 177); settings: S. cerevisiae rad18 mutant growth inhibition, active compounds read high
Summary of the method: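 DNA-repair-defective yeast; compound treatment; growth inhibition scored against vehicle.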

[16] = NCI Yeast Anticancer Drug Screen. Data for the sgs1 mgt1 strain (AID 161);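 further: 0% = growth of cultures given vehicle only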; settings: S. cerevisiae sgs1 mgt1 strain, active compounds read high
Summary of the method: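 Growth of a repair-deficient yeast mutant was monitored after compound treatment and expressed as inhibition relative to vehicle-treated cultures.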

[17] = at 5.0 µM (retest, dose inferred, filed as 0.5)
[18] = at 50.0 µM (retest, dose inferred, filed as 5.0)

Measured: growth inhibition

O=P(C(=S)Nc1c(Cl)cccc1Cl)(c1ccccc1)c1ccccc1
inactive: [1]; at 1.2 µM 21% | [1]; at 3.7 µM 24% | [1]; at 11.0 µM 22% | [1]; at 33.0 µM 24% | [2]; at 1.2 µM 31% | [2]; at 3.7 µM 25% | [2]; at 11.0 µM 18% | [2]; at 33.0 µM 24% | [3]; at 1.2 µM 6% | [3]; at 3.7 µM 8% | [3]; at 11.0 µM 24% | [3]; at 33.0 µM 19% | [3]; at 100.0 µM 31% | [4]; at 1.2 µM 11% | [4]; at 3.7 µM -16% | [4]; at 11.0 µM -11% | [4]; at 33.0 µM -1% | [5]; at 1.2 µM 20% | [5]; at 3.7 µM 8% | [5]; at 11.0 µM 14% | [5]; at 33.0 µM 1% | [6]; at 1.2 µM 5% | [6]; at 3.7 µM 9% | [6]; at 11.0 µM 14% | [6]; at 33.0 µM 7% | [7]; at 1.2 µM -13% | [7]; at 3.7 µM -14% | [7]; at 11.0 µM -16% | [7]; at 33.0 µM -18% | [8]; at 1.2 µM 8% | [8]; at 3.7 µM 21% | [8]; at 11.0 µM 15% | [8]; at 33.0 µM 16% | [9]; [17] 41% | [10]; at 1.2 µM 0% | [10]; at 3.7 µM 4% | [10]; [17] 21% | [10]; at 11.0 µM 14% | [10]; at 33.0 µM 11% | [11]; at 1.2 µM 21% | [11]; at 3.7 µM 8% | [11]; at 11.0 µM 15% | [11]; at 33.0 µM 35% | [12]; at 1.2 µM 10% | [12]; at 3.7 µM 10% | [12]; at 11.0 µM 0% | [12]; at 33.0 µM 6% | [13]; at 1.2 µM 25% | [13]; at 3.7 µM 13% | [13]; at 11.0 µM 3% | [13]; at 33.0 µM 18% | [14]; [17] 60% | [15]; at 1.2 µM -12% | [15]; at 3.7 µM -20% | [15]; at 11.0 µM -22% | [15]; at 33.0 µM -12%
active: [1]; at 100.0 µM 97% | [2]; at 100.0 µM 96% | [4]; at 100.0 µM 95% | [5]; [17] 73% | [5]; [18] 99% | [5]; at 50.0 µM 87.7% | [5]; at 100.0 µM 95% | [6]; [17] 71% | [6]; [18] 99% | [6]; at 50.0 µM 91% | [6]; at 100.0 µM 94% | [7]; at 100.0 µM 94% | [8]; at 100.0 µM 95% | [9]; [18] 96% | [9]; at 50.0 µM 89.9% | [10]; [18] 75% | [10]; at 50.0 µM 89% | [10]; at 100.0 µM 97% | [11]; at 100.0 µM 96% | [12]; at 100.0 µM 95% | [13]; at 100.0 µM 95% | [14]; [18] 98% | [14]; at 50.0 µM 87.2% | [15]; at 100.0 µM 96%

CCN(CC)CCC(=O)Nc1ccc2sc3ccccc3c(=O)c2n1
inactive: [1]; at 1.2 µM 33% | [2]; at 1.2 µM -4% | [2]; at 3.7 µM -2% | [2]; at 11.0 µM 1% | [2]; at 33.0 µM 10% | [2]; at 100.0 µM 8% | [3]; at 1.2 µM 25% | [3]; at 3.7 µM 66% | [4]; at 1.2 µM -1% | [4]; at 3.7 µM -4% | [4]; at 11.0 µM 5% | [4]; at 33.0 µM 4% | [4]; at 100.0 µM 3% | [5]; at 1.2 µM 21% | [5]; at 3.7 µM 53% | [5]; [17] 6% | [5]; at 50.0 µM 70% | [6]; at 1.2 µM 1% | [6]; at 3.7 µM 3% | [6]; [17] 4% | [6]; at 11.0 µM 13% | [6]; at 33.0 µM 24% | [6]; [18] -1% | [6]; at 50.0 µM -14.1% | [6]; at 100.0 µM 20% | [7]; at 1.2 µM -1% | [7]; at 3.7 µM 5% | [7]; at 11.0 µM 25% | [7]; at 33.0 µM 34% | [7]; at 100.0 µM 25% | [16]; [17] -22% | [16]; [18] -2% | [16]; at 50.0 µM 31.8% | [9]; [17] 21% | [9]; [18] 11% | [9]; at 50.0 µM 21.4% | [10]; at 1.2 µM -3% | [10]; at 3.7 µM 4% | [10]; [17] -20% | [10]; at 11.0 µM -3% | [10]; at 33.0 µM -2% | [10]; [18] -2% | [10]; at 50.0 µM 14.3% | [10]; at 100.0 µM -5% | [11]; at 1.2 µM -2% | [11]; at 3.7 µM -3% | [11]; at 11.0 µM 2% | [11]; at 33.0 µM 16% | [11]; at 100.0 µM 12% | [13]; at 1.2 µM -25% | [13]; at 3.7 µM 3% | [13]; at 11.0 µM 15% | [13]; at 33.0 µM 39% | [13]; at 100.0 µM 26% | [14]; [17] -6% | [14]; [18] 1% | [14]; at 50.0 µM 25.8% | [15]; at 1.2 µM -5% | [15]; at 3.7 µM -4% | [15]; at 11.0 µM -1% | [15]; at 33.0 µM -1% | [15]; at 100.0 µM 9%
active: [1]; at 3.7 µM 70% | [1]; at 11.0 µM 92% | [1]; at 33.0 µM 95% | [1]; at 100.0 µM 94% | [3]; at 11.0 µM 89% | [3]; at 33.0 µM 94% | [3]; at 100.0 µM 94% | [5]; at 11.0 µM 85% | [5]; at 33.0 µM 93% | [5]; [18] 90% | [5]; at 100.0 µM 91%
